# Calls of active or inactive are those of the source.
# What was measured:
# [1] = test system: PRMT1 (protein arginine N-methyltransferase 1); assay: small molecules binding arginine methyltransferase PRMT1 – biochemical, small-molecule microarray, 635 nm fluorescence, primary screen (AID 1088); conditions: higher = more signal;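 also: binding of Prmt1 protein to compounds spotted on small-molecule microarray slides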
# [2] = growth effects on S. cerevisiae YJM789 – YJM789 clinical isolate, OD600, 24 h, basal, primary screen (AID 1089); conditions: higher = more signal, called active from +8 up or from −8 down;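 also: growth of clinical yeast isolate S. cerevisiae YJM 789 seeded 1000 cells per well; test concentration not given here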
# [3] = S. pombe growth modifiers, basal conditions – strain 972, OD600, 24 h, no modulator, primary screen (AID 1090);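 also: basal condition with compound alone and no growth modifier present; test concentration not given here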; conditions: S. pombe 972 growth, higher = more signal, called active from +8 up or from −8 down
# [4] = budding yeast growth modifiers under rapamycin – strain BY4716, OD600, 96 h, primary screen (AID 1091); also: test concentration not given here; conditions: S. cerevisiae BY4716 + rapamycin, higher = more signal, called active from +8 up or from −8 down
# [5] = target: Torsin-1A-interacting protein 2 (Homo sapiens) (UniProt Q8NFQ8); assay: small molecules binding lysate-expressed LULL1 – cell lysate, human LULL1 lysate, 635/667 nm fluorescence, primary screen (AID 1092); conditions: small-molecule microarray, hLULL1 lysate binding, 635 nm fluorescence; higher = more signal;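 also: probe is lysate of COS7 cells overexpressing human LULL1; score merges per-feature 667 nm fluorescence with signal-to-noise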
# Sequence of Torsin-1A-interacting protein 2 (Homo sapiens) (Q8NFQ8 whole entry, looked up): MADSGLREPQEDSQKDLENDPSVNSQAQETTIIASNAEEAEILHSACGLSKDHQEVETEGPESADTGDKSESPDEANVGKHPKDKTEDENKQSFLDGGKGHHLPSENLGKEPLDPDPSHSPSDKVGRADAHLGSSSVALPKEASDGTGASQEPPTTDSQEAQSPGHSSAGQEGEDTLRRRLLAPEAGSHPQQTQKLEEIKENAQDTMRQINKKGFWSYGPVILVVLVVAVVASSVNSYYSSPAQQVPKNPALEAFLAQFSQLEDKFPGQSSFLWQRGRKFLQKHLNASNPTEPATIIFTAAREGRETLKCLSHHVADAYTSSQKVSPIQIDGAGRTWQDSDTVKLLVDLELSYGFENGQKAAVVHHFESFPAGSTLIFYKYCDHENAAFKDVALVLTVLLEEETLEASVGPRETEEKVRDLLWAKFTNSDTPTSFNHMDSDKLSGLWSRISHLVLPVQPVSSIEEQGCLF
# [6] = optical density change of DRC41 E. coli – strain DRC41, OD650, 24 h, E. coli filamentation project, primary screen (AID 1093);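 also: MC1000 strain lacking acrAB efflux and sulA so SOS filamentation is blocked; test concentration not given here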; conditions: E. coli DRC41 growth, higher = more signal, called active from +8 up or from −8 down
# [7] = probe aLefty2 binding to arrayed compounds – biochemical, biotinylated probe, 635/667 nm fluorescence, primary screen (AID 1094); conditions: small-molecule microarray, higher = more signal;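 also: score merges spot fluorescence near 667 nm with spot signal-to-noise ratio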
# [8] = test system: Noggin (protein binding on small-molecule microarray); assay: small molecules binding Noggin protein – biochemical, 635/667 nm fluorescence, primary screen (AID 1095); conditions: 635 nm fluorescence, higher = more signal;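 also: score merges 667 nm feature fluorescence with signal to noise over triplicate slides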
# [9] = target: Neurogenic locus notch homolog protein 3 (Homo sapiens) (UniProt Q9UM47); assay: small molecules binding NOTCH3 protein – biochemical, 635/667 nm fluorescence, primary screen (AID 1096); conditions: small-molecule microarray, 635 nm fluorescence, higher = more signal
# Sequence of Neurogenic locus notch homolog protein 3 (Homo sapiens) (Q9UM47 whole entry, looked up): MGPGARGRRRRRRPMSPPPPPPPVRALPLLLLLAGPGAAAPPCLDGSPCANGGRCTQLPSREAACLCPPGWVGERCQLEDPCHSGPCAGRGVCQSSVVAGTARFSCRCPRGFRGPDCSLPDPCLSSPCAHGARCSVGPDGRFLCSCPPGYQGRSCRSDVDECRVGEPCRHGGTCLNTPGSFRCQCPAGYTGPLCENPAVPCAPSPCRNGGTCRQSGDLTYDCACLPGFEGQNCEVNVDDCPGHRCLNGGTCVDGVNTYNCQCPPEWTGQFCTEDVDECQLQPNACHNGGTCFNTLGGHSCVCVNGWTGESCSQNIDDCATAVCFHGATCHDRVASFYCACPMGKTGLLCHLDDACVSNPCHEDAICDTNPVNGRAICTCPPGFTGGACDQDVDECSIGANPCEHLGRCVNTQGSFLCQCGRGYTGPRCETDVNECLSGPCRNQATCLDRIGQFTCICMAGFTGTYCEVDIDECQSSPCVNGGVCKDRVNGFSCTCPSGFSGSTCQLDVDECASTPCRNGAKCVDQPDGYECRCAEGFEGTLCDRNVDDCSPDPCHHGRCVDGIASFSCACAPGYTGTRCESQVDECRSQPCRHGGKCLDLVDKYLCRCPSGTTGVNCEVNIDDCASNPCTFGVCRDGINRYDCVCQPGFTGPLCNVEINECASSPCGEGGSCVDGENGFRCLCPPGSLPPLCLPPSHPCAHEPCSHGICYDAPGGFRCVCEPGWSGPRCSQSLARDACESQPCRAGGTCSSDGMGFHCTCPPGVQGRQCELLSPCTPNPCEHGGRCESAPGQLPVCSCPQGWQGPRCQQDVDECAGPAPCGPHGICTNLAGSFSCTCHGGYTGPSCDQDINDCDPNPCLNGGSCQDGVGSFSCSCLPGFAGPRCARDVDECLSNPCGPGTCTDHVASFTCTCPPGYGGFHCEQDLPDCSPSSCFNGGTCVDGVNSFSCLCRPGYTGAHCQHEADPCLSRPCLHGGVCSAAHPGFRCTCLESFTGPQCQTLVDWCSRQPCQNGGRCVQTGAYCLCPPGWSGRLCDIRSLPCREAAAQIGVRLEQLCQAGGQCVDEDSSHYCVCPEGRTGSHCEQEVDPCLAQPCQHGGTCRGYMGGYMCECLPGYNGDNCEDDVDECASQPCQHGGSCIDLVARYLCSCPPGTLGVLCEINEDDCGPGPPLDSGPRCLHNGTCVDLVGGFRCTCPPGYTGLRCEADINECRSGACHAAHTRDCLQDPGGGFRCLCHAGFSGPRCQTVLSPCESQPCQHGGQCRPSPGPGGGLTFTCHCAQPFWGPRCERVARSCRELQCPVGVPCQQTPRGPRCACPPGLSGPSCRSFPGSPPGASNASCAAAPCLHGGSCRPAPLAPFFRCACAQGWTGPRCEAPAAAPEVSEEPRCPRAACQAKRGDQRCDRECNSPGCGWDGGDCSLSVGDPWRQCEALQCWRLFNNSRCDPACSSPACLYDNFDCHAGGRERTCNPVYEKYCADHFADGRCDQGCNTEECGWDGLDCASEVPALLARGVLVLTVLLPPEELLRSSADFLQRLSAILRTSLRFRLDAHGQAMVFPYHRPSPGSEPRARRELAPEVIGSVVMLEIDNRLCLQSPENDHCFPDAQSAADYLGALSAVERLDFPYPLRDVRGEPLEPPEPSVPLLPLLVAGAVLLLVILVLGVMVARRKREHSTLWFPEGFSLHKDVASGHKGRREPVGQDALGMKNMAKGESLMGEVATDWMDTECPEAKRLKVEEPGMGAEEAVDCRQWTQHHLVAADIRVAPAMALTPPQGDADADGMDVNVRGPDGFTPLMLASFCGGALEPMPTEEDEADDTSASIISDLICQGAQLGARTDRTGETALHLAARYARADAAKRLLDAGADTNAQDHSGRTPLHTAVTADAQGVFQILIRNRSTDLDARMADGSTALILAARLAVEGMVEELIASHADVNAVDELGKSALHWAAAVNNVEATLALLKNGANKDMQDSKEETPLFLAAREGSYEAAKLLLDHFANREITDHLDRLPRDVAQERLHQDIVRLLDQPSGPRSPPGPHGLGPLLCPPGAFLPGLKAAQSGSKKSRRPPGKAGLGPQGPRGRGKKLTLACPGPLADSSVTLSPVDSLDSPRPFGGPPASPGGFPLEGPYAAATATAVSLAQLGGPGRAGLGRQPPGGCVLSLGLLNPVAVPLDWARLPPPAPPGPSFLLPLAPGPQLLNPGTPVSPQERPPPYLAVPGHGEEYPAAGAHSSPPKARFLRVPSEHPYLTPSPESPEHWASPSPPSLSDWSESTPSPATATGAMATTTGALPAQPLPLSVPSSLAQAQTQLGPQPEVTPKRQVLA
# [10] = probe aEGFR binding to arrayed compounds – biochemical, biotinylated probe, 635/667 nm fluorescence, primary screen (AID 1097); conditions: small-molecule microarray, higher = more signal;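 also: probe is a biotinylated anti-EGFR antibody binding compounds printed on slides; score combines fluorescence near 667 nm and signal to noise of each spot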
SMILES,composite z-score [1],z-score [2],z-score [3],z-score [4],composite z-score [5],z-score [6],composite z-score [7],composite z-score [8],composite z-score [9],composite z-score [10]
CCOC(=O)[C@H]1C/C=C/C[C@H](C(=O)OCC)C(=O)O[C@H]2[C@@H](OC)O[C@H](CO)[C@@H](OC(=O)c3c(OC)cccc3OC)[C@@H]2OC1=O,1.33,0.172 (inactive),-1.13 (inactive),3.72 (inactive),2.86,-0.901 (inactive),0.573,1.15,0.982,-0.0921
COC(=O)[C@@]1(Cc2ccc(OC)cc2)[C@H]2c3cc(C(=O)N(C)C)n(Cc4ccccn4)c3C[C@H]2CN1C(=O)c1ccccc1,-1.12,0.0106 (inactive),0.785 (inactive),0.144 (inactive),3.08,-0.621 (inactive),0.282,-1.12,0.0171,-0.0355
O=C1C2C=CC(C(O)c3cccc4ccccc34)N(Nc3ccccc3F)C2C(=O)N1c1ccccc1 (stereo not given),1.54,0.0692 (inactive),0.865 (inactive),1.01 (inactive),3.69,-0.316 (inactive),0.13,0.0926,1.12,0.222
C=CCNC(=O)[C@@H]1[C@H]2C(=O)O[C@H](c3ccccc3)[C@H](c3ccccc3)N2[C@H](c2ccccc2OCCO)[C@@]12C(=O)N(C(=O)OCCOC)c1ccccc12,1.54,2.86 (inactive),2.29 (inactive),7.26 (inactive),2.64,-0.442 (inactive),0.0615,1.71,0.884,-0.0381
CO[C@H]1O[C@H](CO)[C@@H](OC(=O)Nc2ccc(Oc3ccccc3)cc2)[C@H](OC(=O)Nc2ccc3c(c2)OCO3)[C@H]1OC(=O)Nc1ccc2c(c1)OCO2,1.53,1.57 (inactive),1.02 (inactive),2.07 (inactive),2.42,2 (inactive),0.25,0.39,1.02,0.166
CCOC(=O)C[C@H]1[C@H](OC(=O)c2ccc(C(=O)c3ccccc3)cc2)[C@@H](NC(=O)c2ccccc2)c2cc(OCCCO)ccc2N1C(=O)c1ccc2ccccc2n1,0.81,-0.121 (inactive),-0.429 (inactive),0.443 (inactive),1.54,0.104 (inactive),0.418,0.0946,1.03,-0.142
COCCOC(=O)N1C(=O)[C@@]2(c3cc(C#Cc4ccc(OC)cc4)ccc31)[C@H](c1ccc(OCCO)cc1)N1[C@H](c3ccccc3)[C@H](c3ccccc3)OC(=O)[C@H]1[C@@H]2C(=O)N1CCN(c2ncccn2)CC1,1.55,2.92 (inactive),2.3 (inactive),7.54 (inactive),1.55,0.468 (inactive),0.127,1.06,1.08,0.178
O=C(NCCN1CCOCC1)C1N=C(c2ccc(OCCCO)cc2)N(c2ccccc2)O1 (stereo not given),1.54,-0.101 (inactive),-0.251 (inactive),-0.36 (inactive),3.22,1 (inactive),0.443,1.19,0.0538,-0.0099
O=C1C2C=CC(C(O)CCc3ccccc3)N(Nc3ccccc3F)C2C(=O)N1c1ccccc1 (stereo not given),1.49,-0.566 (inactive),0.624 (inactive),-0.378 (inactive),3.28,-0.0741 (inactive),0.183,0.279,1.08,0.0059
COc1ccc(/C=C/C=O)cc1,0.722,1.17 (inactive),-7.83 (inactive),1.01 (inactive),-0.714,0.0062 (inactive),-0.15,0.775,0.271,-0.045
C=CCNC(=O)[C@H]1[C@@H]2C(=O)O[C@@H](c3ccccc3)[C@@H](c3ccccc3)N2[C@@H](c2ccccc2OCCO)[C@]12C(=O)Nc1ccc(C#CCC(C(=O)OC)C(=O)OC)cc12,1.32,1.93 (inactive),2 (inactive),5.92 (inactive),3.25,0.587 (inactive),0.65,0.897,1.05,0.486
CN(C)CCCCCCNC(=O)[C@@H]1C[C@@H]2C(=O)N[C@@H](Cc3ccccc3)C(=O)N2[C@@H]1c1ccc(O)cc1,1.53,-0.18 (inactive),-0.899 (inactive),0.0891 (inactive),2.84,-0.13 (inactive),0.195,1.8,1.09,0.246
O=C1c2ccccc2[C@](Cc2ccccc2I)(C(=O)NCCN2CCOCC2)[C@H](c2ccc(CO)cc2)N1Cc1ccccc1Cl,1.55,-0.747 (inactive),-0.0063 (inactive),-1.04 (inactive),2.45,-0.116 (inactive),0.225,0.72,1.12,0.0523
COCCCNC(=O)[C@]1(CCC(=O)OC(C)(C)C)N=C(c2ccc(OCCCO)cc2)O[C@@H]1c1ccccc1CN=[N+]=[N-],1.54,0.15 (inactive),0.556 (inactive),-0.78 (inactive),2.92,-0.613 (inactive),0.0894,0.33,0.89,-0.0315

# — PubChem BioAssay
